This note sets out measurements from PubChem BioAssay (Tox21).

Structures are written as SMILES. Unmarked numbers belong to inactive results. Records with an inconclusive call do not appear. Active and inactive are the calls of the source. Unless noted, calls follow the shape of the dose curve; as a rule, active = well fitted curve in the direction sought with a large enough effect in the repeat runs; inconclusive = weak or mixed curves; inactive = no such curve, though single readings can be large; an effect the other way counts as inactive or inconclusive.

Experiment [1] addresses Luciferin 4-monooxygenase (Photinus pyralis) (UniProt P08659). The experiment can be described thus: qHTS assay to identify small molecule inhibitors of firefly luciferase (AID 1224835). Also: nearly all actives have a fitted effect of over 25% in size. A digest of the protocol:
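Biochemical qHTS: compounds run as interplate titrations against purified firefly enzyme, with D-luciferin and ATP each at its KM concentration. Light output recorded by CCD imaging.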
A general note: Quantitative high-throughput screening tests each substance at several concentrations.

The nature of experiment [2]: qHTS assay to identify small molecule agonists of the constitutive androstane receptor (CAR) signaling pathway - cell viability counter screen (AID 1224836). Also: nearly all actives have a fitted effect of over 45% in size. The method, boiled down:
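Compound titrations (15 concentrations) went onto HepG2-CYP2B6-hCAR cells 4 h after seeding, alongside PK11195 at a final 0.75 uM; a 23 h, 37 C/5% CO2 incubation preceded CellTiter-Fluor viability measurement.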

A short description of experiment [3]: qHTS assay to identify small molecule antagonists of the constitutive androstane receptor (CAR) signaling pathway - cell viability counter screen (AID 1224837). Also: nearly all actives have a fitted effect of over 45% in size. The method, boiled down: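 HepG2 cells stably expressing hCAR and a CYP2B6-2.2kb reporter were plated and pre-incubated 4 hr at 37 C/5% CO2, then given compounds at 15 concentrations plus 50 nM CITCO (final). After 23 hr, viability was read by CellTiter-Fluor fluorescence.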

Experiment [4] in a line: qHTS assay to identify small molecule antagonists of the estrogen related receptor signaling pathway with the pleiotropic PPARgamma coactivator (PGC) from Tox21 10K library - cell viability counter screen (AID 1224840; active = well fitted cell-killing curve with a large enough effect in the repeat runs, not every such curve was filed as active; also: nearly all actives have a fitted effect of over 40% in size). The method, boiled down: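 PGC/ERR cells were seeded at 2,000 cells/well and left 6 hours at 37 C/5% CO2 before pin-tool addition of compounds in DMSO. After 17.5 hours at 37 C, CellTiter-Fluor was added and fluorescence read 30 minutes later.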

The nature of experiment [5]: qHTS assay to identify small molecule antagonists of the estrogen related receptor signaling pathway with the pleiotropic PPARgamma coactivator (PGC) from Tox21 10K library (AID 1224841; call rule not given here; also: actives are mostly falling curves and most rising ones were filed inactive; nearly all actives have a fitted effect of over 50% in size). A digest of the protocol: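 PGC/ERR reporter cells were seeded at 2,000 cells/well and held 6 hours at 37 C/5% CO2 before pin-tool addition of compounds in DMSO. After 18 hours at 37 C, One-Glo was added and luminescence read after 30 minutes at room temperature.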

The nature of experiment [6]: qHTS assay to identify small molecule agonists of the estrogen related receptor signaling pathway with the pleiotropic PPARgamma coactivator (PGC) from Tox21 10K library (AID 1224842). Also: nearly all actives have a fitted effect of over 15% in size. The method, boiled down:
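PGC/ERR reporter cell line, 2,000 cells per well, incubated 6 h at 37 C before 23 nL compound in DMSO was added. After 18 h at 37 C, One-Glo luminescence read following 30 min at room temperature.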

Experiment [7] is described as follows: qHTS assay to identify small molecule agonists of the hypoxia (HIF-1) signaling pathway - cell viability counter screen (AID 1224844; calls by dose curve; also: nearly all actives have a fitted effect of over 50% in size). The method, boiled down:
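HRE-bla ME-180 cells in medium with 0.5% dialyzed FBS were preincubated 5 hrs at 37C, exposed to compounds for 17 hrs, then viability was read as CellTiter-Glo luminescence after 30 min at room temperature, in the reporter wells.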

Experiment [8] in a line: qHTS assay to identify small molecule agonists of H2AX (AID 1224845; active = well fitted activation curve with a large enough effect in the signal ratio in the repeat runs, not every such curve was filed as active; the % refers to the signal ratio). A digest of the protocol: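 Wild-type CHO-K1 cells, plated overnight, exposed 3hr at 37C to 15 concentrations (0.76% DMSO final). Lysed, then HTRF anti-pH2AX (S139) cryptate and anti-H2AX-d2 antibodies, 24 hr room temperature; 665/620 nm emission read.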
A short description of experiment [9]: qHTS assay to identify small molecule agonists of the hypoxia (HIF-1) signaling pathway (AID 1224846; active = well fitted activation curve with a large enough effect in the signal ratio in the repeat runs, not every such curve was filed as active; the % refers to the signal ratio). A digest of the protocol: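 HRE-bla ME-180 cells (beta-lactamase reporter under hypoxia response element) were plated at 2,000 cells/well in medium with 0.5% dialyzed FBS, rested 5 hrs, then given compounds in DMSO for 17 hrs at 37C, 5% CO2. Reporter induction was read with CCF4-AM FRET substrate.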

The nature of experiment [10]: qHTS assay to identify small molecule agonists of H2AX - cell viability counter screen (AID 1224847; calls by dose curve; also: top concentration of the series differs between compounds; nearly all actives have a fitted effect of over 30% in size). A digest of the protocol:
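Read-out: CellTiter-Glo luminescence, 30 min RT. Cells: wild-type CHO-K1, 1000/well, 10% FBS, plated overnight at 37C. Treatment: 15 concentrations, 3 hr, 37C, 0.76% DMSO.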

Experiment [11] is described as follows: qHTS assay to identify small molecule antagonists of the estrogen related receptor (ERR) signaling pathway from Tox21 library (AID 1224848). Also: nearly all actives have a fitted effect of over 50% in size. A digest of the protocol: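 ERR reporter cell line (from NTP) seeded 2,000 cells/well, rested 6 h at 37 C/5% CO2, then pin-dosed with compounds in DMSO. After 18 h at 37 C, ONE-Glo added; luminescence read after 30 min at room temperature.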

Experiment [12] is described as follows: qHTS RealTime-Glo MT Cell Viability Assay in HepG2 cells - 24 hour (AID 1224867). Also: nearly all actives have a fitted effect of over 50% in size. The method, boiled down: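 Luminescence read-out: viable HepG2 cells reduce a prosubstrate to a NanoLuc substrate, giving a signal proportional to live cell number. Reads taken at 0, 8, 16, 24, 32 and 40 h of compound exposure at 37 C.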
The nature of experiment [13]: qHTS RealTime-Glo MT Cell Viability Assay in HepG2 cells - 40 hour (AID 1224870). Also: nearly all actives have a fitted effect of over 50% in size. The method, boiled down: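 HepG2 cells (600/well) mixed with RealTime-Glo MT reagent, settled 5 h at 37 C/5% CO2 before compound addition. Nonlytic NanoLuc luminescence from viable-cell prosubstrate reduction read repeatedly during 40 h treatment at 37 C.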
Experiment [14] deals with Nuclear receptor subfamily 1 group I member 3 (Homo sapiens) (UniProt Q14994). Kind of experiment: qHTS assay to identify small molecule antagonists of the constitutive androstane receptor (CAR) signaling pathway (AID 1224838). Also: nearly all actives have a fitted effect of over 40% in size. A digest of the protocol:
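HepG2 cells stably co-transfected with hCAR and a CYP2B6-2.2kb luciferase reporter were seeded 4 h before compound addition at 15 concentrations. Cells were stimulated with 50 nM CITCO (final) for 24 h at 37 C; luciferase luminescence was then read.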

The target of experiment [15] is Thyrotropin receptor (Homo sapiens) (UniProt P16473). Kind of experiment: qHTS assay to identify small molecule agonists of the thyroid stimulating hormone receptor (TSHR) signaling pathway (AID 1224843; calls by dose curve; also: nearly all actives have a fitted effect of over 45% in size; also: potency is read from the fitted curve at half-maximal effect). A digest of the protocol: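 TSHR-HEK293 cells in agonist mode, 30 min room-temperature step, then cAMP measured by competitive HTRF (cAMP-d2 with anti-cAMP cryptate) after 1 h at room temperature. Tested at 15 concentrations in triplicate.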
Thyrotropin receptor (Homo sapiens), sequence (P16473 whole entry, looked up): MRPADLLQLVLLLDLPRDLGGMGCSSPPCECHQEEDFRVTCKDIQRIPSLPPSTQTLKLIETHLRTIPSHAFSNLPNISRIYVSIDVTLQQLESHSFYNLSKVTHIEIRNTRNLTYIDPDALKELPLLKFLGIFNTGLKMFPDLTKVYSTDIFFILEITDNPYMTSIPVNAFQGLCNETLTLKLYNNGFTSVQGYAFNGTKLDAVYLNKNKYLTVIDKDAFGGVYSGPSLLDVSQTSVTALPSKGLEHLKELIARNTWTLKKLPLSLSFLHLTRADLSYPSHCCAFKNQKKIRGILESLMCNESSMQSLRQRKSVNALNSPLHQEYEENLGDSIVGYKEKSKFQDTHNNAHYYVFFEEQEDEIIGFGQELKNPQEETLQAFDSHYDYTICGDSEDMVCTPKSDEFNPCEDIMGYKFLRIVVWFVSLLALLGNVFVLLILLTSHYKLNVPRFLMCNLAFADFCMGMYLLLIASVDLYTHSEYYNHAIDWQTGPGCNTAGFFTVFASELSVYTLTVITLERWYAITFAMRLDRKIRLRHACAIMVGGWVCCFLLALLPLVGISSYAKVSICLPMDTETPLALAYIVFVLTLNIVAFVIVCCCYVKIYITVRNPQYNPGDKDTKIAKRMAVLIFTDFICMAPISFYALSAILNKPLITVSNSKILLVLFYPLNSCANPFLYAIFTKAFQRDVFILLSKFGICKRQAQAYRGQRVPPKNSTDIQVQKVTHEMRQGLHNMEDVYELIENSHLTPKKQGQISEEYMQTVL

The nature of experiment [16]: A CellTox Green Cytotoxicity Assay to monitor cytotoxicity in HEK293 cells - 0 hour (AID 1224869). Also: nearly all actives have a fitted effect of over 50% in size. A digest of the protocol:
(§1)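 HEK293 cells premixed with CellTox Green dye were seeded at 600 cells/well and left 5 h at 37 C/5% CO2 before pin transfer of 23 nL compound in DMSO. Fluorescence from dye bound to dead-cell DNA was read during 40 h treatment.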

Experiment [17] in a line: A CellTox Green Cytotoxicity Assay to monitor cytotoxicity in HEK293 cells - 40 hour (AID 1224871). Also: nearly all actives have a fitted effect of over 45% in size. A digest of the protocol:
as §1

Experiment [18] in a line: qHTS RealTime-Glo MT Cell Viability Assay in HEK293 cells - 32 hour (AID 1224868). The method, boiled down: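 Nonlytic real-time viability readout: viable cells convert prosubstrate to NanoLuc substrate, giving luminescence proportional to live cell number. HEK293, 600 cells/well, compound added after 5 h, continuous culture at 37 C.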
Experiment [19] can be described thus: qHTS assay to identify small molecule agonists of the estrogen related receptor (ERR) signaling pathway from Tox21 library (AID 1224849; calls by dose curve; also: nearly all actives have a fitted effect of over 15% in size). The following applies: ERR reporter cell line, ONE-Glo luciferase, 18 h; at 92.4 µM (top of the series) unless noted. The method, boiled down: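 ERR reporter cell line (NTP) seeded, rested 6 h at 37 C/5% CO2, then pinned with Tox21 compounds in DMSO. After 18 h at 37 C, ONE-Glo luciferase luminescence was read following 30 min at room temperature.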
% is scaled to controls: 0 for no effect and ±100 for the full control effect.

Nuclear receptor subfamily 1 group I member 3 (Homo sapiens), sequence (Q14994 whole entry, looked up): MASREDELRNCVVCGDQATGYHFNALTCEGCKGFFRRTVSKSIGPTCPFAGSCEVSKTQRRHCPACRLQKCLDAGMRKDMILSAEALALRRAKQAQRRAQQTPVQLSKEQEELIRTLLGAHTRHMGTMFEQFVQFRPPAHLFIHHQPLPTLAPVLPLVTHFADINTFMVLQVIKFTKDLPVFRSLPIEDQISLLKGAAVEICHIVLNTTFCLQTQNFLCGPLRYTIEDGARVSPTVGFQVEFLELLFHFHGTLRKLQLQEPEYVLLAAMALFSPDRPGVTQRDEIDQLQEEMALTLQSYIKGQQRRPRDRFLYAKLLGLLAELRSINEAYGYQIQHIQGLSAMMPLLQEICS
Luciferin 4-monooxygenase (Photinus pyralis), sequence (P08659 whole entry, looked up): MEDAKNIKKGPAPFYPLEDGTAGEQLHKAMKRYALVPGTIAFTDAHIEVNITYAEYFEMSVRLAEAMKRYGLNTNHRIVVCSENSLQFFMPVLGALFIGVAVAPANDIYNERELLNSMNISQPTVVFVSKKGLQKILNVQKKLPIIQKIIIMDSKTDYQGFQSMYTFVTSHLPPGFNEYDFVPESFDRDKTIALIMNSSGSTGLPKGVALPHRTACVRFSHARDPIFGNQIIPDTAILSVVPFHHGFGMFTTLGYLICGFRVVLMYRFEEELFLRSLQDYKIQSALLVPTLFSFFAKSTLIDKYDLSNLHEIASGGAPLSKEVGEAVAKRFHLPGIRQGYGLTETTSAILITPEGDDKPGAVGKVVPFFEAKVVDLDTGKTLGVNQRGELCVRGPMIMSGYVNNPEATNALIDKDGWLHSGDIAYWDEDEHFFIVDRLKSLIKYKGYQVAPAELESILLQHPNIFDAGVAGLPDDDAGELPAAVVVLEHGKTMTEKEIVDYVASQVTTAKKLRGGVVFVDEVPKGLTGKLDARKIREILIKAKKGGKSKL

On to `CCc1cc2c(s1)-n1c(C)nnc1CN=C2c1ccccc1Cl`, for which the Potency entry in experiment [1], in experiment [2], in experiment [3], in experiment [4], in experiment [5] and in experiment [7] was “inactive” each time. Also, the Potency result in experiment [8], in experiment [10], in experiment [11], in experiment [12] and in [13] was “inactive” each time. Besides, the molecule was called inactive in [6] and in [9].

Regarding `COC(=O)C(c1ccccc1)C1CCCCN1` (configuration not stated), the Potency result in [1], in [2], in experiment [3], in experiment [14], in experiment [4] and in experiment [15] was “inactive” throughout. Besides, the Potency result in [7], in experiment [8], in [10], in experiment [12], in experiment [16] and in experiment [13] was “inactive” in each case. Also, in [17], the Potency result was “inactive”. Moreover, the call in experiment [9] was inactive.

On to `CC(C)NCC(O)c1ccc(N)c(C#N)c1` (configuration not stated), for which the Potency entry in [1], in experiment [2], in experiment [3], in experiment [14], in experiment [4] and in experiment [7] was “inactive” throughout. Also, the Potency entry in experiment [8], in experiment [10], in experiment [12], in experiment [18], in experiment [16] and in [13] was “inactive” throughout. Further, in [17], the Potency result was “inactive”. The molecule was classed as inactive in [9].

On to `O=C1CN2CCOC2(c2ccccc2Cl)c2cc(Cl)ccc2N1` (configuration not stated), for which the Potency result in experiment [1], in experiment [2], in experiment [3], in experiment [14], in experiment [4] and in experiment [15] was “inactive” throughout. For the same molecule, the Potency entry in experiment [7], in experiment [8], in experiment [10], in [12], in experiment [18] and in experiment [16] was “inactive” each time. The Potency result in experiment [13] and in [17] was “inactive” throughout. The outcome in experiment [9] was inactive.

`CCOC(=O)CP(=O)(OCC)OCC`: the Potency result in experiment [1], in experiment [2], in experiment [3], in experiment [4], in [5] and in experiment [15] was “inactive” each time. For the same molecule, the Potency entry in experiment [7], in experiment [8], in experiment [10], in experiment [11], in experiment [12] and in [18] was “inactive” in each case. The Potency result in experiment [16], in experiment [13] and in experiment [17] was “inactive” throughout. In addition, the molecule was classed as inactive in [6] and in experiment [9]. Moreover, the activity change, positive = activation in [19] is 4.99%.

In the case of `CCOC(=O)NC(=S)Nc1ccccc1NC(=S)NC(=O)OCC`, the Potency result in [1], in experiment [2], in experiment [3], in [4], in experiment [5] and in [7] was “inactive” in each case. Moreover, the Potency result in experiment [8], in experiment [10], in experiment [11], in experiment [12], in experiment [16] and in [13] was “inactive” in each case. The Potency result in experiment [17] was “inactive”. Further, the outcome in experiment [6] and in experiment [9] was inactive. For the same molecule, in experiment [19], the activity change, positive = activation was 11.4% (active).

For the molecule `C[N+](=O)[O-]`, the Potency result in experiment [1], in experiment [2], in experiment [3], in experiment [4], in experiment [5] and in experiment [15] was “inactive” in each case. For the same molecule, the Potency entry in experiment [7], in [10], in experiment [11], in experiment [12], in experiment [18] and in experiment [16] was “inactive” throughout. Besides, the Potency result in [13] and in experiment [17] was “inactive” throughout. In addition, the molecule was called inactive in [6] and in experiment [9]. In addition, the activity change, positive = activation in experiment [19] is 6.34%.

`CSc1ccc(C(=O)C(C)(C)N2CCOCC2)cc1`: the Potency result in experiment [1], in [2], in experiment [3], in experiment [14], in experiment [4] and in [7] was “inactive” throughout. For the same molecule, the Potency result in experiment [10], in experiment [12], in experiment [18], in experiment [16], in experiment [13] and in experiment [17] was “inactive” throughout. Besides, the result in [6] and in experiment [9] was inactive. In experiment [15], the Potency was 2730 nM (active). In experiment [19], the activity change, positive = activation is -13.8%.

Turning to `CCOP(=S)(Oc1cnc(C(C)(C)C)nc1)OC(C)C` (configuration not stated), the Potency entry in experiment [1], in experiment [2], in experiment [3], in experiment [14], in experiment [4] and in experiment [5] was “inactive” in each case. The Potency result in experiment [7], in experiment [12], in experiment [18], in [16] and in experiment [13] was “inactive” in each case. For the same molecule, the result in experiment [6] and in [9] was inactive. In addition, in experiment [19], the activity change, positive = activation is -20.7%.
